# Screens deposited in PubChem BioAssay by National Center for Advancing Translational Sciences (NCATS).
# Shown is part of a subset that was picked to be rich in hits.
# ERK EGF inh: inhibitors of EGF-stimulated ERK signaling pathway; HEK293-V1b, EGF-stimulated phospho-ERK AlphaScreen; Potency, µM (highest dose often 11.5 µM), inactives show top-dose activity change, negative = inhibition, most hits filed as inhibitors; actives 0.41% (n = 130,000); active = well fitted inhibition curve with a large enough effect;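 note: plate controls were stimulated vehicle wells for no effect and unstimulated vehicle basal for full effect; nearly all actives have a fitted effect of over 55% in size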
#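 In this qHTS, HEK293 cells with stable type-1 vasopressin (V1b) receptor were exposed to compound at 37C for 30 min, stimulated 5 min with EGF at 25 nM, lysed, and probed for phospho-ERK by AlphaScreen.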
# Starred values were filed as active, the others as inactive; ! = a repeat was not active; [ ] = dose if it differs, or a comment. Potency is the fitted concentration of half-maximal effect.
SMILES,ERK EGF inh
CCCCCCCC/C=C\CCCCCCCC(=O)N[C@@H](CO)Cc1ccc(O)cc1,4%
Cc1ccc(C)c(NC(=O)COC(=O)c2cccc3c2C(=O)c2ccccc2C3=O)c1,-3%
O=C(O)c1cc(O)c2c(c1)[C@H]([C@H]1c3cc(C(=O)O)cc(O)c3C(=O)c3c(O[C@@H]4OC(CO)C(O)C(O)C4O)cccc31)c1cccc(O[C@@H]3OC(CO)C(O)C(O)C3O)c1C2=O (stereo not given in full),-2%
COc1ccc(OC)c(-c2c3cc(O)c(=O)cc-3oc3cc(O)c(O)cc23)c1,25µM*
CCN(CC)CCCCn1c(-c2ccccc2)nc2c(N(CCOC)CCOC)nc(C)nc21,-21%
O=C(O)C(c1ccccc1)N1C(=O)/C(=C/c2cccs2)SC1=S (stereo not given),5%[57.5 µM]
COc1cc(/C=N/NC(=O)c2cccnc2)ccc1OC(=O)c1ccc([N+](=O)[O-])cc1,-2%
c1ccc(-c2csc3ncnc(NCCCN4CCOCC4)c23)cc1,5%
COC(=O)C1=C(C(=O)OC)[C@@H]2N(Cc3ccccc3)c3ccccc3[C@@]23C[C@@H](C(=O)OC)N(C(=O)NCc2ccccc2)C3=C1,-1%
Cn1cccc1C(=O)N1CCC2(CCN(Cc3ccncc3)CC2)CC1,2%
CCN1/C(=C/c2cc[n+](C)cc2)C=Cc2cc(C)ccc21,16µM*
COc1cc(C(=O)Nc2ccc(Cl)c([N+](=O)[O-])c2)cc(OC)c1OC,2%
Cc1nc2ccc(S(=O)(=O)Nc3ccc(-c4nc5cccnc5s4)cc3)cc2s1,-11%
COc1cc(/C=C2\C(=O)NN(c3ccccc3)C2=O)ccc1OCC(N)=O,0%
O=C(NN1CCN(Cc2ccccc2Cl)CC1)c1ccc(Cl)cc1,7%
Cc1cn(C2OC(COC(=O)c3ccccc3)C(OC(=O)c3ccccc3)C2OC(=O)c2ccccc2)c(=O)[nH]c1=O (stereo not given),8%
S=C(NC1CCCC1)N1CCN(c2cccc(Cl)c2)CC1,-1%
Cc1cc(N/N=C2\CC(C)CC(C)(C)C2)nc2ccccc12 (stereo not given),-5%
COc1ccc(Nc2ccncc2[N+](=O)[O-])cc1,1%
Cc1cccc(NC(=O)c2ccc(NC(C)c3ccccc3)c([N+](=O)[O-])c2)n1 (stereo not given),14µM*
C=C1CCC(O)C/C1=C\C=C1/CCCC2(C)C1CCC2C(C)CCCC(C)C (stereo not given),-8%
CCOc1ccc(/C(O)=C2/C(=O)C(=O)N(c3ncccn3)C2c2ccc(C)cc2)cc1 (stereo not given),-4%[57.5 µM]
Cc1ccc(NC(=S)NC(=O)c2ccc(F)cc2)cc1S(=O)(=O)Nc1cccc(Cl)c1,-5%
CN1/C(=C/c2cc[n+](C)c3ccccc23)C=Cc2ccccc21,10µM*
C[C@]12C[C@@](C)(C=C1/C=C/c1ccc(C(F)(F)F)cc1)C(=O)C[C@H]2c1ccc(C(F)(F)F)cc1,4%
SMILES,ERK EGF inh
CC(=O)Nc1ccc(/C=N/Nc2nc3ccccc3s2)cc1,-5%[57.5 µM]
CCNc1ncc2nc(CCc3ccccc3)c(=O)n(CCOC)c2n1,-1%
CN(C)c1ccc(C(=O)c2ccc(O)cc2O)cc1,-1%
CCN(Cc1ccccc1)c1ccc(N=Nc2nn(C)c(C)c2[N+](=O)[O-])cc1,20µM*
N#C/C(=C\C1=C(N2CCOCC2)C(=C/c2cccc([N+](=O)[O-])c2)/CC1)C(=O)Nc1ccccc1F,3.5µM*
Cc1cccc(OCC(=O)N2CCN(c3nnc(-c4ccccc4)c4ccccc34)CC2)c1,-10%[57.5 µM]
CCc1c(C)nc2ncnn2c1Nc1ccc(C)c(C)c1,22µM*
COc1cc2ncnc(NCc3ccco3)c2cc1OC,22µM*
Cc1cccc(NC(c2ccc(C)s2)c2ccc3ccc(C)nc3c2O)n1 (stereo not given),9%
O=C(NC(=S)Nc1ccc(CN2CCOCC2)cc1)c1ccc(-c2ccc(Cl)cc2)o1,-1%[57.5 µM]
Nc1ccc(N)c(C(=O)O)c1,-11%[57.5 µM]
C=C(C(C)=O)C(O)c1cccc(OC)c1 (stereo not given),-1%
O=c1c(-c2ccc(O)cc2)coc2c(C3OC(CO)C(O)C(O)C3O)c(O)ccc12 (stereo not given),0%
c1cc2c(cc1C1CCCCC1)c1c3n2CCCNC3CCC1 (stereo not given),28µM*
N#Cc1cccc(CS(=O)(=O)c2nc3ccccc3s2)c1,1%
Nc1ccccc1SCc1ccccc1,7%
CN(C)c1ccnc(-c2cccc(NS(C)(=O)=O)c2)n1,16%
COc1cc(OC)c2c(-c3ccccc3)cc(=O)oc2c1C(CCN1CCCC(C)C1)c1ccc2c(c1)OCO2 (stereo not given),-13%[57.5 µM]
Cc1cccc(Nc2ccc(NCc3ccccc3)nn2)c1,2%
COc1ccc(/C=N/Nc2ncnc3sc4c(c23)CCCC4)cc1OC,15%
CC(N)=NCCCC(N)C(=O)O (stereo not given),1%
COc1ccc2c(c1)oc(=O)c1cc(OC)ccc12,-5%[57.5 µM]
Cc1ccc(-c2csc(=Nc3cccnc3)n2CCCn2ccnc2)cc1C,28µM*
O=C(NCCCOc1cccc(CN2CCCCC2)c1)c1ccc(Cl)c(Cl)c1,4%
C=CCC(C)(O)C#Cc1ccccc1 (stereo not given),5%
CS(=O)(=O)N1CCC2(CCN(c3ccccn3)CC2)CC1,-5%
Cc1ccc2c(CN3CCOCC3)cc(=O)oc2c1,-1%[57.5 µM]
Cc1ccc2c(c1)C(=O)c1c(C(=O)O)cccc1-2,3%
O=C(NCc1ccc(Cl)cc1)c1ccc(CSc2nc3ccncc3[nH]2)cc1,19%[57.5 µM]
